PubChem BioAssay (NCI)
About 83,000 compounds went through this panel and 20% of them were active in at least one assay; those are over-represented in the sample as a whole.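 Testing used 96-well plates and a 48-hour single-concentration exposure. Example: -40 means 40% of the starting cells died.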 Calls of active or inactive are those of the source. How the source made its calls: active means growth percent below 10; inactive means the rest.

How the values were obtained:
Assay in all cases: NCI-60 one-dose screen, 48 h (100 = growth as untreated, 0 = no growth, -100 = all killed)
Details in all cases: 10 µM unless noted
[1] = tested on: DU-145 prostate
[2] = tested on: K-562 leukemia
[3] = tested on: MALME-3M melanoma
[4] = tested on: MDA-MB-231 breast
[5] = tested on: RXF 393 renal
[6] = tested on: SF-268 CNS
[7] = tested on: SF-295 CNS
[8] = tested on: SF-539 CNS
[9] = tested on: UACC-257 melanoma
[10] = tested on: M14 melanoma
[11] = tested on: HCT-15 colon
[12] = tested on: HT29 colon
[13] = tested on: SNB-75 CNS
[14] = tested on: SNB-19 CNS
[15] = tested on: U251 CNS
[16] = tested on: SK-MEL-5 melanoma
[17] = tested on: UACC-62 melanoma
[18] = tested on: LOX IMVI melanoma
[19] = tested on: SK-MEL-28 melanoma
[20] = tested on: PC-3 prostate

Measured: growth

CCN(CC)c1ccc2c(c1)OS(=O)(=O)N=C2
inactive: [1] 108% | [2] 101% | [3] 98.1% | [4] 134% | [5] 119% | [6] 97.7% | [7] 99.4% | [8] 99.9% | [9] 103% | [10] 98.6% | [11] 102% | [12] 111% | [13] 87.9% | [14] 101% | [15] 99.3% | [16] 99.5% | [17] 101% | [18] 89.2% | [19] 105%

O=S(=O)(/N=C1C=C/C(=N\S(=O)(=O)c2ccccc2)c2ccccc2\1)c1ccccc1
inactive: [1] 117% | [2] 91.8% | [3] 107% | [4] 98.3% | [5] 107% | [6] 104% | [7] 116% | [8] 123% | [9] 95.1% | [10] 112% | [11] 106% | [12] 118% | [13] 96.1% | [14] 116% | [15] 92.6% | [20] 79.6% | [17] 104% | [18] 68.9% | [19] 101%

Cc1ccc(S(=O)(=O)N2CCc3ccc(O)c4c3C2CCc2ccccc2-4)cc1 (stereo not drawn)
inactive: [1] 106% | [2] 94.1% | [3] 97.2% | [4] 95.2% | [5] 117% | [6] 97.1% | [7] 104% | [8] 105% | [9] 105% | [10] 98.6% | [11] 102% | [12] 100% | [13] 91.6% | [14] 98.9% | [15] 102% | [20] 95.4% | [17] 90.2% | [18] 98.7% | [19] 107%

Nc1cc2[nH]c(=O)c3ccccc3c2cc1Br
inactive: [1] 77% | [2] 95% | [3] 102% | [4] 53.2% | [5] 85.4% | [6] 86.3% | [7] 95.6% | [8] 74.6% | [9] 109% | [10] 83.3% | [11] 52.6% | [12] 111% | [13] 57% | [14] 93.6% | [15] 84% | [16] 67.2% | [17] 80.7% | [18] 74.5% | [19] 97.8%

COC(=O)c1c2c(c(C)[n+]([O-])c1C)C(=O)C(NCc1ccc(O)cc1)=CC2=O
active: [1] -69.2% | [2] 6.74% | [3] -98.5% | [4] -10.3% | [5] -4.53% | [6] -9.31% | [7] -9.04% | [8] -59.7% | [9] -62.4% | [10] -76.5% | [11] -43.4% | [12] 3.68% | [13] -29.5% | [14] -28.5% | [15] -0.0674% | [16] -99.7% | [17] -73.8% | [18] -89.6% | [19] -3.61%

COc1cccc(C2CC(=O)Nc3cc4c(cc32)CCC4)c1OC (stereo not drawn)
inactive: [1] 51.9% | [2] 14.1% | [3] 55.7% | [4] 60.3% | [5] 57% | [6] 66.2% | [7] 29% | [8] 60.7% | [9] 71.7% | [10] 25.5% | [11] 36.4% | [13] 35.3% | [14] 80.8% | [15] 42.4% | [20] 69.3% | [17] 52.1% | [18] 59.6% | [19] 68.9%
active: [12] 9.41%

CN1CCc2c(Sc3ccc(C(=O)NO)cc3)c3ccccc3n2C1
inactive: [1] 36.8% | [2] 28.2% | [3] 42.4% | [5] 52.5% | [6] 35.9% | [7] 40.6% | [8] 17.1% | [9] 14.1% | [10] 38.1% | [11] 75.6% | [12] 48.9% | [13] 25.8% | [14] 53.4% | [15] 23.8% | [20] 20.8% | [17] 38.9% | [18] 11.6% | [19] 14.7%
active: [4] 8.01%

O=C1C2CC3C(CC2C(=O)[N]1[Sn]([c]1ccccc1)([c]1ccccc1)[c]1ccccc1)C1(Cl)C(Cl)=C(Cl)C3(Cl)C1(Cl)Cl (stereo not drawn)
active: [1] -94.5% | [2] -30.8% | [3] -91.8% | [4] -94.7% | [5] -76.1% | [6] -88.7% | [7] -86.8% | [8] -99.9% | [9] -99.3% | [10] -94% | [11] -88% | [12] -87.3% | [13] -84.8% | [14] -97.4% | [20] -92.9% | [16] -93.1% | [17] -95.7% | [18] -66.7% | [19] -94.2%

COc1ccc(OC2=CC(=O)c3ccc(C)nc3C2=O)cc1
inactive: [1] 102% | [2] 43.5% | [3] 128% | [4] 90.1% | [5] 88.9% | [6] 79.2% | [7] 96.8% | [8] 89.6% | [9] 93.8% | [10] 87.3% | [11] 76.1% | [12] 102% | [13] 53.4% | [14] 87.7% | [15] 96.4% | [17] 83.6% | [18] 75.6% | [19] 93.5%

C=CC[P+](c1ccccc1)(c1ccccc1)c1ccccc1
inactive: [1] 79.4% | [2] 27.2% | [3] 47.8% | [4] 67.9% | [5] 95.3% | [6] 79.2% | [7] 80% | [8] 61.1% | [10] 62.4% | [11] 98.1% | [12] 40% | [13] 63.3% | [14] 61.6% | [20] 34.7% | [16] 33.4% | [17] 42% | [18] 66.4% | [19] 71.8%
active: [9] -3.34%

Brc1ccc(SCN(CSc2ccc(Br)cc2)Cc2ccccc2)cc1
active: [18] -15.5%
inactive: [1] 96.8% | [2] 81.5% | [3] 104% | [4] 39.8% | [5] 89.9% | [6] 45.4% | [7] 52.3% | [8] 49.8% | [9] 93.1% | [10] 73.7% | [11] 78.8% | [12] 78.9% | [13] 66.4% | [14] 84.2% | [20] 26.4% | [16] 91.2% | [17] 92% | [19] 101%

COc1cccc(-c2ccc3c(c2)C2CCN(Cc4ccccc4)C3C2)c1 (stereo not drawn)
inactive: [1] 95.6% | [2] 22.7% | [3] 62.8% | [4] 88.8% | [5] 98% | [6] 86.9% | [7] 81.2% | [8] 85.1% | [9] 78.7% | [10] 72.2% | [11] 57.8% | [12] 36.5% | [13] 77% | [14] 90.4% | [20] 66.5% | [16] 99.4% | [17] 83.6% | [18] 85.5% | [19] 85.7%

COc1ccc(/C=N/OCC(O)CN2CCC(O)CC2)cc1OC1CCCC1 (stereo not drawn)
inactive: [1] 109% | [2] 100% | [3] 108% | [4] 99.7% | [5] 115% | [6] 94.7% | [7] 104% | [8] 101% | [9] 109% | [10] 94.3% | [11] 109% | [12] 104% | [13] 80% | [14] 95.9% | [15] 103% | [17] 103% | [18] 105% | [19] 105%

COc1cccc(C2CC(=O)Nc3cc4c(cc32)OCO4)c1OC (stereo not drawn)
inactive: [1] 103% | [2] 83.1% | [3] 93.1% | [4] 97.3% | [5] 87% | [6] 101% | [7] 84.9% | [8] 88.5% | [9] 99.4% | [10] 115% | [11] 89.4% | [12] 90.6% | [13] 76.3% | [14] 101% | [15] 85.6% | [17] 96.1% | [18] 96.5% | [19] 111%

O=C1/C(=C/c2ccc(Cl)cc2)CN(Cc2cn(CCCNc3ccnc4cc(Cl)ccc34)nn2)C/C1=C\c1ccc(Cl)cc1
active: [1] -11.6% | [2] 0.972% | [3] -64.6% | [4] -58.4% | [5] -97.6% | [6] -84.7% | [7] -56.1% | [8] -91.5% | [9] -69.4% | [10] -64.9% | [11] -74.2% | [12] -69.6% | [13] -4.46% | [14] -79.6% | [15] -91.9% | [16] -86.2% | [18] -86.2% | [19] -82.6%

C[C@H]1C(=O)C23CCC1C[C@@]21O[C@@H]2C(C)(C)C=CC(=O)C23COC1=O
inactive: [1] 104% | [2] 104% | [3] 110% | [4] 118% | [5] 108% | [6] 104% | [7] 110% | [8] 111% | [9] 98.7% | [10] 102% | [11] 109% | [12] 110% | [13] 83.6% | [14] 100% | [15] 105% | [16] 103% | [18] 93.7% | [19] 111%

Cn1c2c(cc(S(=O)(=O)c3ccccc3)c1=O)CCc1c-2cnn1-c1ccccc1Cl
inactive: [1] 120% | [2] 95.5% | [3] 108% | [4] 101% | [5] 111% | [6] 106% | [7] 87.9% | [8] 90.2% | [9] 89.8% | [10] 110% | [11] 95.9% | [12] 104% | [13] 92.5% | [14] 96.2% | [20] 93.5% | [16] 105% | [17] 93.4% | [18] 107% | [19] 104%
